# Reference: PubChem BioAssay (Tox21)
# Records with an inconclusive call do not appear. A call without a number means that no potency is given here. Calls of active or inactive are those of the source. The rule behind the calls is not given here.
# Assay: qHTS assay to identify small molecule antagonists of the estrogen related receptor signaling pathway with the pleiotropic PPARgamma coactivator (PGC) from Tox21 10K library (AID 1224841); note: actives are mostly falling curves and most rising ones were filed inactive; nearly all actives have a fitted effect of over 50% in size
# Details: PGC/ERR reporter cell line, ONE-Glo luciferase, 18 h; series mostly up to 92.4 µM
# Summary of the method: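 Luminescence read-out (One-Glo luciferase reagent, 30 min at room temperature) from PGC/ERR cells exposed to DMSO-dissolved test compounds for 18 h at 37 C; cells, 2,000 per well, had been preincubated 6 h before compound transfer.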
row,SMILES,Potency
1,CC(C)(C)c1nnc(NS(=O)(=O)c2ccccc2)s1,inactive
2,c1ccc(CC2=NCCN2)cc1,inactive
3,CCCCCCCCCCCCN(CCCCCCCCCCCC)CCCCCCCCCCCC,inactive
4,COC(C)(C)CCCC(C)CC=O (stereo not drawn),inactive
5,C=CCS(=O)(=O)O,inactive
6,COCCCOCCCOC,inactive
7,NS(=O)(=O)c1ccc(C(=O)O)cc1,inactive
8,COc1c(N2C[C@@H]3CCCN[C@@H]3C2)c(F)cc2c(=O)c(C(=O)O)cn(C3CC3)c12,inactive
9,COC(=O)c1ccc(C)cc1C1=NC(C)(C(C)C)C(=O)N1 (stereo not drawn),inactive
10,CS(=O)(=O)O,inactive
11,CC(=O)c1ccccc1O,inactive
12,Cc1ccc(C#N)cc1,inactive
13,O=C(O)c1ccccc1OP(=O)(O)O,inactive
14,O=c1[nH]c(=O)n([C@H]2C[C@H](O)[C@@H](CO)O2)cc1I,inactive
15,CC(C)NC(=O)NC(C)C,inactive
16,CCOC(=O)[C@H](CCc1ccccc1)N[C@@H](C)C(=O)N1[C@H](C(=O)O)C[C@@H]2CCC[C@@H]21,inactive
17,COc1cc(C(=O)N2CCCCCCC2)cc(OC)c1OC,inactive
18,O=C(O)CCCc1ccccc1,inactive
19,CO/N=C(/C(=O)N[C@@H]1C(=O)N2C(C(=O)OCOC(=O)C(C)(C)C)=C(C)CS[C@H]12)c1csc(N)n1,inactive
20,Cc1cc2c(cc1S(N)(=O)=O)S(=O)(=O)CCC2,inactive
21,Cc1cc(O)cc2c1O[C@](C)(CCC[C@H](C)CCC[C@H](C)CCCC(C)C)CC2,inactive
22,CCOC(=O)c1c(C)n(C)c2ccc(O)cc12,inactive
23,O=C(CCCN1CCN(c2ccccn2)CC1)c1ccc(F)cc1,inactive
